Source: PubChem
RE007 growth inh: qHTS Assay for Inhibitors of the HIV-1 protein Vpr; S. pombe RE007 Vpr strain, BacTiter-Glo ATP luminescence, 24 h; Potency, µM (doses to about 92.2 µM), for the others: top-dose activity change, negative = less growth, most hits filed as inhibitors; 360,000 tested, 0.21% active; AID 651644, 2012; active means well fitted falling curve with a large enough effect; inconclusive means small, poorly fitted or top-dose-only effect; inactive means no such curve, though single readings can be large or run the other way; further: nearly all actives have a fitted effect of over 50% in size
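Fission yeast strain RE007, carrying one chromosomally integrated HIV-1 vpr copy, was seeded at OD 0.01 in PMG+AL medium with 23 nL pinned compound. After 24 h at 30 °C and 99% humidity, viability was read by BacTiter-Glo luminescence.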
LmPK inhibitor: qHTS Assay for Inhibitors of Leishmania Mexicana Pyruvate Kinase (LmPK); Q27686; purified LmPK, Kinase-Glo ATP luminescence, 1 h; Potency, µM (titrated, usually from 57.5 µM), inactives show at the highest dose activity change, negative = inhibition, most hits filed as inhibitors; 290,000 tested, 0.37% active; AID 1721, 2009
Target sequence (Q27686 whole entry, looked up): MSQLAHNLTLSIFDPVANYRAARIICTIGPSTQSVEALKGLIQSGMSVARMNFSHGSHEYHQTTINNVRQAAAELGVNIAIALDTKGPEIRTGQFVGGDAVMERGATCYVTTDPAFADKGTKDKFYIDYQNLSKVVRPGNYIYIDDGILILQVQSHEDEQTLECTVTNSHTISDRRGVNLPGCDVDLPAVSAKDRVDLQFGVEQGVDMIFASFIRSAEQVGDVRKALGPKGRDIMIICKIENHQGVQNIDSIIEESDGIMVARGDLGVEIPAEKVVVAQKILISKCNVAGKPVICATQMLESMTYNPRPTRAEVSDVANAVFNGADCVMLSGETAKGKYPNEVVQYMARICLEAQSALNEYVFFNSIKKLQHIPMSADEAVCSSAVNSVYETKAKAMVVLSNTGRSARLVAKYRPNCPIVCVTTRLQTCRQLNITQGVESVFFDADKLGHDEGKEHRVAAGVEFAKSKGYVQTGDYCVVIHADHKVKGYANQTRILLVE
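Kinase-Glo luminescence read after 1 h RT reaction of 0.1 nM LmPK with 0.5 mM PEP and 0.1 mM ADP. Activity scaled between uninhibited and enzyme-free controls.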
Sm TGR block: qHTS Assay for the Inhibitors of Schistosoma Mansoni Peroxiredoxins. AID 485364, 2010. Schistosoma mansoni thioredoxin glutathione reductase (TGR), Q962Y6. purified TGR, DTNB reduction, TNB absorbance 405 nm. 360,000 tested, 3% active. Potency, µM (highest dose often 114 µM), without a hit: top-dose activity change, negative = inhibition, usual class: inhibitors; further: nearly all actives have a fitted effect of over 60% in size
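Kinetic colorimetric format: TGR-catalysed, NADPH-driven DTNB reduction monitored via TNB absorbance. Enzyme dispensed at 20 nM; compound exposure 15 min at room temperature before reaction start.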
AMA1-RON2 inh: qHTS for Inhibitors of AMA1-RON; Towards Development of Antimalarial Drug Lead: Primary Screen | Plasmodium falciparum AMA1 (3D7) - RON2 peptide interaction | AlphaScreen AMA1-biotinylated RON2 peptide binding | Potency, µM (doses to about 58.2 µM), without a hit: at the highest dose activity change, negative = inhibition, most hits filed as inhibitors | 360,000 tested, 0.2% active | AID 720542, 2013;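 further: 0% = vehicle wells and -100% = peptide control; nearly all actives have a fitted effect of over 45% in size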
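AMA1 (3D7) with his tag at 25 nM final met compounds first, then biotinylated RON2 peptide at 25 nM; detection used donor plus acceptor beads, 10 µg/mL apiece, read by AlphaScreen after 30 min at room temperature.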
TbPYK inhibitor: qHTS of Trypanosoma Brucei Inhibitors; pyruvate kinase (Trypanosoma brucei), Q57TT1; TbPYK enzyme, Kinase-Glo Plus ATP luminescence, 45 min; Potency, µM (series often up to 76.8 µM), inactives show top-dose activity, negative = inhibition, usual class: inhibitors; 410,000 tested, 0.12% active; AID 624173, 2012; further: nearly all actives have a fitted effect of over 50% in size
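Luminescent Kinase-Glo Plus end-point after 45 min room-temperature reaction of T. brucei pyruvate kinase started with 130 uM ADP (final). Buffer TEA 50 mM pH 7.2 with KCl, MgCl2, BSA, Tween-20; titration-based qHTS with fitted concentration-effect curves.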
Starred values were filed as active, the others as inactive; ? = inconclusive; / = no result given; [ ] = remark or other dose. Sampled rows, rich in hits. Any-hit rate of the full collection: about 3.2%. Unless noted, the call rests on the fitted dose curve; in most records, active means well fitted curve in the direction sought with a large enough effect; inconclusive means small, poorly fitted or top-dose-only effect, or another doubt; inactive means no such curve, though single readings can be large; an effect the other way counts as inactive or inconclusive. Unless noted, on the % scale 0 is the no-effect control and ±100 the full control effect; potency means the concentration at half of the fitted maximal effect.

SMILES	RE007 growth inh	LmPK inhibitor	Sm TGR block	AMA1-RON2 inh	TbPYK inhibitor
CCOC(=O)c1cc(S(=O)(=O)N2CCN(c3ccc(F)cc3)CC2)[nH]n1	/	/	4%	/	-9%
CCn1ncc(Cl)c1C(=O)NC(=S)Nc1ccccc1Br	-11%	1%	28µM*	40%	1%
CCN(c1cccc(C)c1)S(=O)(=O)c1nnc(NC(=O)c2ccccc2Cl)s1	/	/	79µM*	/	5%
CC1(C)CC(=O)C(C=Nc2cccnc2/N=C/C2=C(O)CC(C)(C)CC2=O)=C(O)C1	-12%	-4%	22µM*	35%	-13%
O=C(CCN1CCOCC1)c1ccc2c(c1)OCCO2	13µM*	0%	1.6µM*	1%	6%
O=C(Nc1cccc(Cl)c1)c1ccc2c(c1)CCN2S(=O)(=O)c1ccccc1	/	/	3%	/	-8%
COc1cc(OC)cc(-c2n[nH]c(=S)n2-c2ccc3c(c2)OCCO3)c1	1%	-6%	/	58%	2.5µM*
Cc1ccccc1OC(=O)CSc1nnc(-c2ccc3c(c2)OCO3)o1	/	/	0%	/	1%
Cc1cc(C)c(S(=O)(=O)NCCS(=O)(=O)N2CCN(c3ccccc3)CC2)c(C)c1	/	/	8%	/	3%
CC(=O)c1cccc(S(=O)(=O)N2CCCC(c3nc(-c4ccc(C)o4)no3)C2)c1 (stereo not drawn)	17%	6%	50µM*	-14%	-27%
C/C=C\C=C/C(=O)Nc1cccc(C2=NOC3(C2)C[C@@H](C(N)=O)N(C(=O)COc2ccc(Cl)cc2)C3)c1 (stereo partly drawn)	-12%	9%	3.2µM*	0%	-18%
COc1cccc(NC(=O)CSc2nccn2Cc2ccc3c(c2)OCO3)c1	/	/	-1%	/	6%
Cc1cc(C)n(C(C)CC(=O)Nc2ccc(C)c(N(C)C)c2)n1 (stereo not drawn)	/	/	-1%	/	-3%
O=C(COC(=O)C1=COCCO1)Nc1ncc(Cl)cc1Cl	-20%	/	-1%	10%	-10%
CC1=C(C(=O)Nc2ccc(Cl)cc2)C(C(C)C)n2nc(SCc3cccc(C)c3)nc2N1 (stereo not drawn)	/	/	0%	/	0%
CCOC(=O)C1CCN(CC(=O)c2c(C)[nH]c3cc(C)ccc23)CC1	-3%	-2%	31%	-4%	3%
O=C(COc1ccccc1-c1nc(-c2ccccc2)no1)Nc1cccc([N+](=O)[O-])c1	/	/	-2%	/	-6%
COc1cccc(Nc2ccc3cc(S(=O)(=O)N4CCC(C)CC4)ccc3n2)c1	/	/	8%	/	-1%
CC(=O)Oc1ccc(N2C(=O)C3C4C=CC(O4)C3C2=O)cc1 (stereo not drawn)	?	2%	7.1µM*	1%	-7%
Cc1ccc2c(c1)C(N1CCCC1=O)CC(c1ccco1)N2 (stereo not drawn)	?	11µM*	10µM*	-7%	?
Cc1cc(C)c2nc(N(Cc3cccnc3)C(=O)c3cccs3)sc2c1	/	/	-3%	/	-1%[15.4 µM]
CC(=O)N(CCC(Cc1ccccc1)c1ccco1)Cc1ccco1 (stereo not drawn)	14%	3%	22µM*	-3%	-7%
CCN(CC)c1ccc(/C=C2\C(=O)NC(=S)N(C)C2=O)o1	-16%	-30%	-34%	-4%	-12%
CCn1c(SCC(=O)c2cccs2)nnc1-c1ccco1	5%	-3%	45µM*	14%	-29%
O=C(Nc1ccc2c(c1)OCO2)NC1(C(F)(F)F)Oc2ccccc2O1	-1%[3.69 µM]	0%	35µM*	-15%	/
SMILES	RE007 growth inh	LmPK inhibitor	Sm TGR block	AMA1-RON2 inh	TbPYK inhibitor
Cc1ccc(S(=O)(=O)c2nc(C(C)(C)C)oc2N2CCOCC2)cc1	-11%	2%	1.1µM*	-5%	?
COc1ccc(/C=N\NC(=S)SCN2C(=O)C3CCC(C)(C2=O)C3(C)C)cc1 (stereo not drawn)	2%	/	/	?	1%
CCCCOc1ccc(N2C(=O)CC(NCCc3ccc(S(N)(=O)=O)cc3)C2=O)cc1 (stereo not drawn)	63µM*	4%	-31%	0%	-5%
COC(=O)N1C(=O)[C@](c2ccc(Cl)cc2)(C(C)C)N1C(=O)OC	-5%	-4%	10µM*	0%	-7%
NS(=O)(=O)c1ccc(CCNc2nc3c(-c4cccc(F)c4)nnn3c3ccc(Cl)cc23)cc1	/	/	2%	/	0%
O=C(c1cc2nc(-c3ccco3)cc(C(F)(F)F)n2n1)N1CCCCCC1	-4%	3%	35µM*	-1%	-2%
CCn1c(SCC(=O)Nc2ccc3c(c2)OCO3)nnc1C1CC1	-12%	0%	0%	-14%	5%
C1CCc2nc3c(nc2C1)CCCC3	14%	3%	-3%	20%	4%
CCCCCCC(=O)O[C@@H]1CC[C@H]2[C@@H]3CCc4cc(O)ccc4[C@H]3CC[C@]12C	/	/	/	/	-12%
CC(=O)c1c(C)[nH]c(C(=O)OCc2ccccc2)c1C	3%	1%	-9%	-13%	3%
COc1ccc(C(=O)NCc2ccc3c(c2)CCN3C(=O)c2ccc(Cl)cc2)c(OC)c1	/	/	-1%	/	-2%
COc1cccc(F)c1C(=O)NC(=O)Nc1ccc2nc(C)oc2c1	0%	-4%	32µM*	-10%	-7%
CC1CCN(C(=O)c2[nH]cnc2C(=O)Nc2nccs2)CC1	2%	/	28µM*	126%	0%
CC(C)CC(NC(=O)CNC(=O)C(Cc1ccc(O)cc1)NC(=O)C(CO)NC(=O)C(Cc1c[nH]c2ccccc12)NC(=O)C(Cc1cnc[nH]1)NC(=O)C1CCC(=O)N1)C(=O)NC(CCCN=C(N)N)C(=O)N1CCCC1C(=O)NCC(N)=O (stereo not drawn)	/	/	/	/	1%
Cc1cc(C)c(C#N)c(OCC(=O)c2ccccc2)n1	-5%	0%	14%	-15%	0%
COc1ccc(/C(O)=C2/C(=O)C(=O)N(CCN(C)C)C2c2ccccn2)cc1OC (stereo not drawn)	35%	-6%	13µM*	101%	-4%
Cc1cc(=O)n2[nH]c(-c3ccsc3-n3c(C)ccc3C)cc2n1	-3%	0%	20µM*	-21%	-3%
Fc1ccc(-n2c(Cc3cccs3)n[nH]c2=S)cc1Cl	4%	-21%	12%	115%	?
CC(=C1C(=O)c2ccccc2C1=O)N1CCC(C(N)=O)(N2CCCCC2)CC1	-9%	8%	32µM*	10%	-2%
COc1ccc(CNc2cccc3[nH]c(C(F)(F)F)nc23)cc1OC	/	8%	20µM*	66%	-23%
CCCSc1nnc(NC(=O)CSc2sc3c(O)cc(=O)[nH]c3c2C#N)s1	-11%	1%	40µM*	-16%	-16%
Cc1ccc(CCNC(=O)c2cccc(Nc3nc4ccccc4nc3-n3nc(C)cc3C)c2)cc1	/	/	2%	/	2%
Cc1ccc(-c2n[nH]c(=S)n2/N=C/c2cccs2)cc1	/	-27%	-10%	36%	?
CCOc1ccc(C(=O)Nc2cc(C)ccn2)cc1	40µM*	?	-1%	4%	?
Cc1ccccc1OCc1nc(-c2cccnc2)no1	4%	2%	40µM*	20%	-1%
